The values that follow come from PubChem BioAssay (EPA / NIEHS).

The structures appear in SMILES notation. Activity calls are given as the source filed them. Rule for the calls: active = hit-call score of the fitted dose curve at least 0.9, where 1 is the maximum; inactive = score below 0.9.

This experiment can be described thus: Tanguay_ZF_120hpf_CRAN: Oregon State University Tanguay Lab 120 Hour Post-fertilization zebrafish Assay for Craniofacial Malformation (AID 2284397). How it is done:
Tanguay_ZF_120hpf is a whole embryo, multiplexed endpoint assay using zebrafish larvae exposed for 120 hours post fertilization on a 96-well plate.Tanguay_ZF_120hpf_CRAN is one of one assay component(s) measured or calculated from the Tanguay_ZF_120hpf assay. It is designed to make measurements of zebrafish development as detected with brightfield microscopy of developing zebrafish embryos.Data from the assay component Tanguay_ZF_120hpf_CRAN was analyzed into 1 assay endpoints. This assay endpoint, Tanguay_ZF_120hpf_CRAN, was analyzed in the positive analysis fitting direction relative to DMSO as the negative control and baseline of activity. Using a type of morphology reporter, gain-of-signal activity can be used to understand changes in developmentals as they relate to the whole embryo. To generalize the intended target to other relatable targets, this assay endpoint is annotated to the zebrafish development intended target family, where the subfamily is craniofacial morphogenesis.
Zebrafish husbandry: Tropical 5D wild-type adult zebrafish were housed in at an approximate density of 1000 per 100 gallon tank at the Sinnhuber Aquatic Research Laboratory, Oregon State University, Corvallis, OR. Each tank was kept at standard laboratory conditions of 28C on a 14-h light/10-h dark photoperiod in fish water consisting of reverse osmosis water supplemented with a commercially available salt (Instant Ocean). Spawning funnels were placed into the tanks the night prior, and embryos were collected and staged. To increase bioavailability, the chorion was enzymatically removed using pronase (63.6mg/ml, >/= 3.5U/mg, Sigma-Aldrich: P5147) at 4 hours post fertilization (hpf) using a custom automated dechorionator.Chemical exposures: Six hpf dechorionated embryos were placed 1 embryo per well in a 96-well plate prefilled with 90 ul of EM using automated embryo placement systems (AEPS). Ten microliters of each row of dilution plate 2 was added to 2 exposure plates. The final DMSO concentration used was 0.64% (vol/vol). Thirty-two embryos were also exposed to 5uM trimethyltin chloride (positive control). Plates were sealed to prevent evaporation and foil covered to reduce light exposure and kept in a 28C incubator. Embryos were statically exposed until 120 hpf. At 24 hpf, embryos were assessed for photomotor response using a custom photomotor response analysis tool (PRAT) and for developmental toxicity endpoints (MO24: mortality at 24 hpf, DP: developmental progression, SM: spontaneous movement, and NC: notochord distortion). At 120 hpf, locomotor activity was measured using Viewpoint Zebralab and assessed for 13 endpoints. Zebrafish acquisition and analysis program (ZAAP), a custom program designed to inventory, acquire, and manage zebrafish data, was used to collect developmental endpoints as either present or absent (i.e., binary responses were recorded). If mortality occurred for an embryo (at either 24 or 120 hpf), the non-mortality endpoints were not measured.
As to `O=C(O)C(F)(F)OC(F)(F)C(F)(F)OC(F)(F)C(=O)O`, the compound was classed as inactive.

For the compound `FC(F)(F)C(F)(C(F)(F)F)C(F)(F)C(F)(F)CC1CO1` (centres undefined), the compound was classed as inactive. Turning to `OCC(F)(F)OC(F)(F)C(F)(F)OC(F)(F)C(F)(F)OC(F)(F)CO`, the concentration at half-maximal activity (AC50) was 28.9 µM (active).

As for `OCC(F)(F)OC(F)(F)C(F)(F)OC(F)(F)C(F)(F)OC(F)(F)F`, the outcome was inactive. On the same count and under the same terms, the result for `O=C(O)C(F)(OC(F)(F)C(F)(F)C(F)(F)F)C(F)(F)F` (centres undefined) reads “inactive”. Consider `NC(=O)C(F)(F)C(F)(F)F`, for which the compound was called inactive. Regarding `CC(O)C(F)(F)C(F)(F)F` (centres undefined), the result was inactive. Take `O=C(O)C=CC(F)(C(F)(F)F)C(F)(F)F`: the result was inactive. As for `OCC(F)(F)OC(F)(F)C(F)(F)OC(F)(F)CO`, the compound was classed as inactive. Turning to `O=C(O)C(F)(F)OC(F)(F)C(F)(F)OC(F)(F)F`, the result was inactive. The same measure, in the same setting: the value for `COC(=O)C(F)(F)C(F)(F)OC(F)(C(F)(F)F)C(F)(F)OC(F)=C(F)F` (centres undefined) was “inactive”. As to `O=C(O)C(F)(F)C(F)(F)C(=O)O`, the compound was classed as inactive. Regarding `C=CC(=O)OCC(F)(F)C(F)F`, the compound was called inactive. For the compound `O=S(=O)(F)C(F)(F)C(F)(F)C(F)(F)C(F)(F)C(F)(F)C(F)(F)C(F)(F)C(F)(F)F`, the result was inactive.

As usually defined, the AC50 is the concentration giving half of the maximal activity seen.
